Sampled rows, rich in hits. Any-hit rate of the full collection: about 4.4%.
D1 antagonist = human D1 dopamine receptor antagonism; HEK293 TREx D1 cells, calcium flux, dopamine EC80; hits give low values; activity change, negative = inhibition, % at 10 µM; 3.2% of 360,000 active; in the data active = activity change below about -30%; also: % is scaled to controls: 0 for no effect and ±100 for the full control effect
Target sequence (P21728 whole entry, looked up): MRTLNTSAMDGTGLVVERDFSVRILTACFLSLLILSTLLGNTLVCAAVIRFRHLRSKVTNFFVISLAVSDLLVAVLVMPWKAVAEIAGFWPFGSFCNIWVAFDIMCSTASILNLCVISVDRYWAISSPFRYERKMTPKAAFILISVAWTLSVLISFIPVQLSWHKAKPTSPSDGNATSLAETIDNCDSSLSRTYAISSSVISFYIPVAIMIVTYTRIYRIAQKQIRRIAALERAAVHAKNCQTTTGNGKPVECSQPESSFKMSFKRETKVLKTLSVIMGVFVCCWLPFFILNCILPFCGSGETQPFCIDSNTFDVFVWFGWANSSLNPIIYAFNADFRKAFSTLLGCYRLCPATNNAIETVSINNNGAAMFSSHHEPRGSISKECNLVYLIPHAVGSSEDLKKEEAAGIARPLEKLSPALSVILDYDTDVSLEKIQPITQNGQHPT
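Tetracycline-induced HEK293 T-REx cells with force-coupled D1 receptor were loaded with a no-wash calcium dye. Compound was added after a 10 s baseline and read kinetically for 180 s; EC80 dopamine was then added and calcium flux followed another 180 s.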
TRHR enhancer-1 = allosterically enhances the human TRH receptor. TRHR cells, fluo-8 calcium fluorescence, EC20 TRH enhancement. enhancement, % at 2 µM. AID 493056. 0.66% of 360,000 active; in the data active = enhancement above about 30%; also: 0% is about no effect
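Enhancer read-out: after compound pinning and an initial kinetic agonist-mode read, an EC20 of TRH (10 nM final) was injected and fluo-8 calcium signal (Ex 480/Em 530) followed at 1 s/cycle for 100 cycles in TRHR-expressing cells.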
D1 agonist = activates the human D1 dopamine receptor; P21728; HEK293 T-REx D1 cells, calcium flux, agonist mode; activation, % at 2 µM; 1% of 360,000 active; in the data active = activation above about 30%; also: 0% is about no effect
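Agonism was scored from calcium flux recorded over 180 s (1 read/s) after pintool compound addition, following a 10-cycle baseline. Cells were inducible force-coupled HEK293 TREx D1, plated overnight at 30 C and loaded with no-wash calcium dye.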
TRHR agonist-1 = agonists of human TRH receptor; P34981; activation, % at 2 µM; TRHR cells, calcium flux fluo-8, FDSS agonist mode; AID 493084; 0.18% of 360,000 active; in the data active = activation above about 30%; also: 0% is about no effect
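Agonist-mode FDSS calcium read (Ex 480/Em 530, 1 s cycles) in 1536-well TRHR cells with fluo-8 dye, after 10-cycle baseline and 23 nL compound addition; TRH at EC20 (10 nM final) added afterwards for the enhancer phase.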
D1 potentiator = human D1 dopamine receptor positive modulation. potentiation, % at 10 µM. 0.036% of 360,000 active. P21728. HEK293 TREx D1 cells, calcium flux, dopamine EC20 potentiation; in the data active = potentiation above about 30%; also: 0% is about no effect
USP1-UAF1 inh = USP1/UAF1 (human) deubiquitinase inhibition | O94782 | recombinant USP1/UAF1, Ub-Rhodamine cleavage fluorescence | Potency, µM (highest dose often 57.1 µM), without a hit: at the highest dose activity change, negative = inhibition, hits mostly inhibitors | 0.23% of 390,000 active; also: potency is read from the fitted curve at half-maximal effect; % is scaled to controls: 0 for no effect and ±100 for the full control effect; nearly all actives have a fitted effect of over 60% in size
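USP1/UAF1 complex (1 nM) preincubated 15 min at room temperature with compound, then Ub-Rho substrate (150 nM final) added. Kinetic fluorescence at 480/540 nm over 6 reads at 60 s intervals; 50 mM HEPES pH 7.8, 0.5 mM EDTA, 0.1 mg/ml BSA, 1 mM TCEP, 0.01% Tween-20.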
TRHR enhancer-2 = human TRH receptor allosteric enhancement confirmation | shares compounds with TRHR enhancer-1 | TRH receptor cell assay, enhancer confirmation qHTS | activity change, negative = inhibition, % at 46.1 µM | 970 tested, under 10 active;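 also: compound effect scored on response to added TRH at EC20 of 10 nM; 0% is about no effect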
TRHR agonist-2 = confirmation of human TRH receptor agonists | TRHR-expressing cells, agonist activation read-out | 8% of 970 active | Potency, µM (top dose mostly 46.1 µM), for inactives: at the top dose activation, usual class: activators | shares compounds with TRHR enhancer-1; also: potency is read from the fitted curve at half-maximal effect; 0% is about no effect; nearly all actives have a fitted effect of over 75% in size
* hit, by the source's call; ? = inconclusive; . = no result shown. Unless noted, calls follow the shape of the dose curve; as a rule, active = well fitted curve in the direction sought with a large enough effect; inconclusive = small, poorly fitted or top-dose-only effect, or another doubt; inactive = no such curve, though single readings can be large; an effect the other way counts as inactive or inconclusive.

SMILES | D1 antagonist | TRHR enhancer-1 | D1 agonist | TRHR agonist-1 | D1 potentiator | USP1-UAF1 inh | TRHR enhancer-2 | TRHR agonist-2
COc1cc(CNC(=O)c2cnc(SC)nc2-c2ccccc2)cc(OC)c1OC | -15 | 4 | -1 | 0 | 4 | -3% | . | .
Cc1ccc2occ(CC(=O)N(Cc3ccccc3Cl)C3CCS(=O)(=O)C3)c2c1 (configuration not stated) | 6 | -3 | 0 | 0 | -2 | ? | . | .
O=C(CCS(=O)(=O)c1cccc2nonc12)N1CCOCC1 | 27 | -3 | 1 | 0 | -1 | -13% | . | .
CCCn1nc(C(=O)Nc2cccc(S(=O)(=O)N3CCOCC3)c2)c2ccccc2c1=O | . | . | . | . | . | -17% | . | .
COc1ccc(NC(=O)CCc2nnc3n(CC(C)C)c(=O)c4ccccc4n23)cc1 | 3 | 2 | -1 | 0 | 0 | -17% | . | .
COc1cc(/C=C2\SC(=S)N(C(Cc3ccccc3)C(=O)O)C2=O)ccc1O (configuration not stated) | -9 | 4 | 47* | 34* | 3 | -24% | 0 | ?
COc1cc2c(cc1OC)n(Cc1cccc(C(F)(F)F)c1)c(=O)n1nc(-c3ccccc3)nc21 | 17 | 8 | 5 | -2 | 0 | -5% | . | .
Oc1[nH]c2ccccc2c1N=NC(=S)NCCc1ccccc1 | -30* | 0 | 4 | -1 | -12 | -12% | . | .
O=C(CSc1nc2ccccc2s1)N1c2ccccc2Sc2ccc(C(F)(F)F)cc21 | 8 | 58* | 4 | 2 | 3 | -3% | -6 | 3%
Cc1ccc2c(c1)c(=O)c(C(=O)c1ccncc1)cn2CC(=O)Nc1ccc(C(C)C)cc1 | 3 | -1 | 2 | 0 | 0 | ? | . | .
O=C(NNC(=O)c1ccc2c(=O)n3c(nc2c1)CCC3)c1ccc(Cl)cc1 | -14 | 7 | 3 | 0 | -1 | -14% | . | .
CCCCc1c(O)nc(SCC(=O)NCCc2ccc(OC)c(OC)c2)[nH]c1=O | -1 | 41* | 1 | 0 | -4 | 2% | 9 | 1%
Brc1cc2c(cc1CSc1ncccn1)OCO2 | -2 | 46* | 21 | 0 | -4 | ? | -9 | 2%
Cc1c(C)c2ccc(OCC(=O)NCCCn3ccnc3)cc2oc1=O | -12 | 43* | 2 | 0 | -8 | -10% | 1 | 0%
Cc1ccc(N2CCN(C(=O)c3cc(C(=O)c4ccccc4C)c[nH]3)CC2)c(C)c1 | 19 | 86* | 4 | -1 | . | -27% | 1 | 0%
O=C1N=C(N2CCOCC2)S/C1=C/c1ccc(-c2ccccc2Cl)o1 | 4 | 8 | 2 | 0 | 2 | -15% | . | .
CC(=O)c1c(C)[nH]c(C(=O)CN2CCN(S(=O)(=O)c3ccccc3[N+](=O)[O-])CC2)c1C | -31* | 45* | 7 | 0 | -4 | -12% | -6 | -1%
c1ccc(-c2ccc(OCCCn3cncn3)cc2)cc1 | -21 | -11 | 10 | 0 | -6 | 0% | . | .
O=C(CSc1nc(=O)n(Cc2ccco2)c2c1CCC2)NCc1ccc(Cl)cc1 | . | -7 | 1 | 0 | 8 | -17% | . | .
Cn1nnnc1SCc1c(F)cccc1F | -8 | 42* | 3 | 0 | -7 | -14% | ? | 2%
COc1cc(/C=C2\SC(=S)N(Nc3ccccc3)C2=O)ccc1O | -3 | -6 | 122* | 35* | -4 | -18% | 2 | 16µM*
COc1ccccc1NS(=O)(=O)c1cccc(C(=O)N/N=C/c2c(C)nn(-c3ccccc3)c2N2CCCC2)c1 | 14 | 1 | 3 | 27 | -1 | -1% | 5 | -1%
COc1ccc(S(=O)(=O)N(C)C2CCN(C)CC2)cc1 | 9 | 1 | -2 | 0 | 4 | -8% | . | .
COc1ccc(CCNC(=O)CSc2nc(C)nc3c2c(=O)n(C)c(=O)n3C)cc1OC | 4 | 45* | 5 | 0 | -1 | -13% | -3 | 1%
C/C(=N\NC(=O)CSc1nnc(C)s1)c1ccc(Cl)cc1 | 2 | 43* | 0 | 0 | -3 | -21% | -2 | 1%
SMILES | D1 antagonist | TRHR enhancer-1 | D1 agonist | TRHR agonist-1 | D1 potentiator | USP1-UAF1 inh | TRHR enhancer-2 | TRHR agonist-2
Oc1ccc2ccccc2c1/C=N/Nc1nnc(-c2ncc[nH]2)c2ccccc12 | 18 | 13 | 36* | 46* | -4 | 9% | ? | 23µM*
COc1ccccc1N1CCN(C(=O)c2ccc3[nH]c(C)c(C)c3c2)CC1 | 13 | -3 | 2 | 0 | -6 | -19% | . | .
CCc1cccc2cc3c(N)c(C(=O)Nc4ccc(S(=O)(=O)N5CCCC5)cc4)sc3nc12 | 12 | -3 | 60* | 23 | 0 | 220% | . | .
Cc1nn2c(=O)cc(COC(=O)c3cccc(NC(=O)c4cccs4)c3)nc2s1 | 8 | 1 | 0 | 0 | 0 | 7% | . | .
CC1C(=O)CC(c2ccccc2)NC1c1ccccc1 (configuration not stated) | 10 | 45* | 1 | 0 | 3 | 3% | -4 | 2%
Cc1ccc2c(CNC3CCC(C)CC3)c(C(=O)O)n(Cc3cccc(F)c3)c2c1 (configuration not stated) | 16 | 3 | -1 | -1 | 4 | -24% | . | .
COc1ccc(C)cc1NC(=O)Cn1c(=O)n(Cc2nc(C)no2)c(=O)c2ccccc21 | 9 | 2 | 0 | 0 | 0 | 16% | . | .
CCOC(=O)c1nnn(-c2nonc2N)c1CSc1nnc(N)s1 | 1 | 52* | -2 | 0 | -2 | -21% | -1 | 1%
COc1ccc(COC(=O)C2=C(C)NC(=O)NC2c2ccccc2OC(C)C)cc1 (configuration not stated) | 14 | 48* | 0 | 1 | 4 | -21% | -3 | 3%
Cc1ccc(S(=O)(=O)N2CCN(Cc3ccccn3)CC2)cc1 | -16 | -3 | 1 | 0 | -2 | -6% | . | .
Cc1cc(C(=O)COC(=O)c2cc(O)c3ccccc3c2O)c(C)n1CC1CCCO1 (configuration not stated) | -12 | 47* | 4 | 1 | -7 | ? | -3 | 0%
Cc1ccc(OCC(=O)N(Cc2ccccc2)C(C)C)c([N+](=O)[O-])n1 | 2 | 0 | 1 | -1 | -2 | -13% | . | .
